Laboratory results taken from PubChem BioAssay AID504651 (National Center for Advancing Translational Sciences (NCATS), 2011).
About 130 (0.036%) of roughly 360,000 compounds were called active. The full list was thinned out, with actives kept by preference. Values without a mark were called inactive. No stated cut-off is given here; in the data, active means potentiation above about 30%; inactive means the rest.

Molecular target: D(1A) dopamine receptor (Homo sapiens) (UniProt P21728)
Experiment: Potentiators of Human D1 Dopamine Receptor: qHTS; further: 0% is about no effect
Settings: HEK293 TREx D1 cells, calcium flux, dopamine EC20 potentiation; at 10 µM; active compounds read high
Description: Dopamine receptors (DARs) are involved in the etiology and/or therapy of a number of neuropsychiatric and endocrine disorders. For instance, all receptor-based antiparkinsonian drugs work via stimulating the D1 DAR subtype whereas all FDA-approved antipsychotic agents are antagonists of this receptor. […] There are three different types of allosteric modulators that we are seeking, two of which will stimulate or augment receptor signaling, allosteric agonists and potentiators, while the third, allosteric antagonists, will attenuate receptor signaling. The present primary screening assay measures compound potentiation of an EC20 dopamine response by tracking calcium flux in a […], inducible Hek293 Trex D1 cell line.
NIH Chemical Genomics Center [NCGC]
NIH Molecular Libraries Probe Centers Network [MLPCN]
Assay Submitter (PI): David Sibley
Freshly passaged cells are plated in 1536 well black, clear bottom plates at a density of 4000 cells/well in 3 ul of complete media containing 1x tetracycline inducer. After an overnight incubation at 30 C in 5% CO2, cells are loaded with 2 ul of the no wash Calcium Assay Kit (ABD Bioquest) and incubated at room temperature for 30 to 90 minutes. A 10 cycle (1 second/cycle) baseline measurement is taken and then the FDSS online 1536 pintool delivers 23 nl of compound library (as well as dopamine controls) to the plate. The plate is measured for kinetically at 1 cycle/sec for 180 seconds and is considered to be the agonist portion of the assay (eg, compounds which activate a positive calcium response during this portion are flagged as potential agonists). Following the 180 second read, 1 ul of an EC20 of dopamine is delivered by an onboard pipette head. Measurements are taken kinetically for an additional 180 seconds.

Chain of D(1A) dopamine receptor (Homo sapiens) (P21728 whole entry, looked up): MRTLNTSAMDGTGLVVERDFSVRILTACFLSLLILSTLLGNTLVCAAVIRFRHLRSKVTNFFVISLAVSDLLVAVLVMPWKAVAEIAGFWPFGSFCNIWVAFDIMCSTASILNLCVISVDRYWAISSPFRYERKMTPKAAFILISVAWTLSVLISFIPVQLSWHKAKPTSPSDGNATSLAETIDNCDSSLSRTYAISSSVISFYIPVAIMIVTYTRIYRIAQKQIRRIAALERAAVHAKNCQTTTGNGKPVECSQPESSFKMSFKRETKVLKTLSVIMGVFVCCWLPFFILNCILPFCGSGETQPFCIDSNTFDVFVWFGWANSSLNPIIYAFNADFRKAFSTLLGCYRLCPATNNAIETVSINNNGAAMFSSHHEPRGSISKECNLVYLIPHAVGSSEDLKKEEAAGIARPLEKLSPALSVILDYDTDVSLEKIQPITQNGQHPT

In order of falling potentiation:
1. Cn1nnnc1Sc1ncnc2scc(-c3ccccc3[N+](=O)[O-])c12  9.9%
2. CC(C)c1ccc(C2CC(=O)N3CN(C4CCCCC4)CSC3=C2C#N)cc1 (stereo unspecified)  9.05%
3. O=[S+]([O-])(c1ccc(OC(F)(F)F)cc1)N1CCN([S+](=O)([O-])c2ccc3c(c2)OCCO3)CC1  5.85%
4. CN=C1S/C(=C\c2ccc(Sc3ccc(Cl)cc3)o2)C(=O)N1C  5.08%
5. CCCCC(CC)CNC(=O)C1CCN(S(=O)(=O)c2cccc3nsnc23)CC1 (stereo unspecified)  3.8%
6. CCOc1ccccc1NC(=O)Cn1c(=O)n(-c2cccc(C)c2)c(=O)c2c1c1cc(OC)ccc1n2C  3.65%
7. CC(C)S(=O)(=O)c1oc(-c2ccc(F)cc2)nc1S(=O)(=O)c1ccc(F)cc1  3.35%
8. Cc1ccc(NC(=O)c2oc3ccc(S(=O)(=O)N4CCCCC4)cc3c2C)cc1Cl  3.15%
9. CCOc1ccccc1NC(=O)CSc1ncc(S(=O)(=O)c2ccc(C(C)(C)C)cc2)c(=O)[nH]1  2.25%
10. O=C(NCCc1ccccc1)c1ccc2c(c1)N(Cc1ccc(F)cc1)C(=O)c1ccccc1S2(=O)=O  2.25%
11. Cc1cccc2nc(-c3ccc(Cl)s3)c(Nc3ccc4c(c3)OCCO4)n12  1.7%
12. COc1ccc(Cl)cc1NC(=O)Cn1c(=O)c2ccccc2n2nncc12  1.65%
13. Oc1ccc(Cl)cc1C1C=C(c2ccc3c(c2)OCO3)NC(c2ccc(F)c(Br)c2)N1 (stereo unspecified)  1.65%
14. Cc1ccc(NC(=O)c2ccc(CN3CC(=O)N4CCCCC4C3=O)cc2)c(Cl)c1 (stereo unspecified)  1.5%
15. CCCCN(CC)CCCNC(=O)Cn1ncc2c([nH]c3ccc(C)cc32)c1=O  1.4%
16. CCc1ccc(S(=O)(=O)c2nnn3c2nc(N2CCN(CC)CC2)c2sccc23)cc1  1.1%
17. CCCCCn1c(=O)[nH]c2cc(C(=O)Nc3cc(C)cc(C)c3)ccc2c1=O  1.1%
18. CCOc1ccc(N2CC(C)Cn3c2nc2c3c(=O)n(Cc3c(F)cccc3Cl)c(=O)n2C)cc1 (stereo unspecified)  1.1%
19. Cc1csc2nc(COC(=O)c3ccccc3NC(=O)c3ccccc3Cl)cc(=O)n12  1.1%
20. Cn1nnnc1SCCCNCc1cccc(OCc2ccc(Cl)cc2)c1  0.9%
21. COc1ccc([N+](=O)[O-])cc1C1NN=C(c2cccc3ccccc23)S1 (stereo unspecified)  0.861%
22. NS(=O)(=O)c1ccc(-c2ccc(/C=C3\SC(=O)NC3=O)o2)cc1  0.85%
23. O=c1n(Cc2cccc(C(F)(F)F)c2)c2ccccc2c2nc(-c3ccccc3)nn12  0.85%
24. Cc1cc(C)c2oc(C(=O)Nc3c(C(=O)Nc4ccccc4)oc4ccccc34)cc(=O)c2c1  0.8%
25. Cc1ccsc1CN(C(=O)c1oc2ccc(Br)cc2c1C)C1CCS(=O)(=O)C1 (stereo unspecified)  0.7%
26. COc1cc(-c2cc3n(C)c(C)c(CCC(=O)Nc4ccc(F)cc4)c(=O)n3n2)cc(OC)c1OC  0.6%
27. Cc1ccc(-c2cc(C(=O)Oc3ccccc3Cl)no2)cc1C  0.6%
28. O=C(NCC12CC3CC(CC(C3)C1)C2)c1cc2nc(-c3ccccc3)cc(C(F)(F)F)n2n1  0.55%
29. Cc1cccc(Cn2c(=O)n(CCC(=O)NCCc3ccc(Cl)cc3)c(=O)c3sccc32)c1  0.55%
30. O=C(Nc1nc2c(s1)CCCC2)c1ccccc1F  0.5%
31. CCN(CC)S(=O)(=O)c1ccc2c(c1)nc(CN(C)C(=O)Nc1ccc(Cl)cc1)n2C  0.4%
32. O=C(CS(=O)(=O)c1cccc2nsnc12)N1CCN(c2cccc(Cl)c2)CC1  0.15%
33. O=C(Nc1ccc(C(=O)OCc2cc(=O)n3nc(C4CC4)sc3n2)cc1)c1ccc(F)cc1  -0.15%
34. COc1ccccc1CNCc1ccc(C(=O)O)s1  -0.25%
35. Cc1ccc(CNC(=O)Cn2c(=O)ccc3cc(S(=O)(=O)N4CCCC4)ccc32)cc1  -0.25%
36. CCOc1cccc(CNC(=O)c2ccc(N3CCCC3)c(NC(=O)Nc3ccccc3CC)c2)c1  -0.4%
37. O=C(CCSCc1ccccc1F)N1CCN(c2ccc(Cl)cc2)CC1  -0.6%
38. CCOc1ccc(-c2cc3nc(C4CCN(C(=O)OC(C)(C)C)CC4)c(C(=O)Nc4ccc(C(=O)OC)cc4)cn3n2)cc1  -0.6%
39. CCCN1CCN(CCCNC(=O)c2ccc3nc(Cc4ccccc4)oc3c2)CC1  -0.6%
40. COc1ccc(-n2ccn(CC(=O)Nc3ccc(C)c(C)c3)c(=O)c2=O)cc1OC  -0.8%
41. Cc1ccc(SCC(=O)Nc2ccc3oc(-c4ccccc4F)nc3c2)cc1  -1.1%
42. CN(C)c1ccc(C(=O)NCC(=O)OC(C(=O)Nc2cc(C(F)(F)F)ccc2Cl)c2ccccc2)cc1 (stereo unspecified)  -1.25%
43. COc1cc2c(cc1OC)C(c1cccc([N+](=O)[O-])c1)=NCC2  -1.3%
44. CC(C)Cn1c(=O)c2ccccc2n2c(CCC(=O)N3CCN(c4cccc(Cl)c4)CC3)nnc12  -1.35%
45. CC1=C(c2ccc(C)c(C)c2)S(=O)(=O)NC1=NCc1ccccc1Cl  -1.4%
46. O=C(CCS(=O)(=O)c1ccccc1)N(Cc1cccnc1)c1nc2c(F)cccc2s1  -1.7%
47. COC(=O)c1ccc(C2C(C(=O)Nc3ccccc3)=C(C)Nc3nc4ccccc4n32)cc1 (stereo unspecified)  -1.75%
48. CN1CCOc2cc(S(=O)(=O)N3CCN(S(=O)(=O)c4c(F)cccc4F)CC3)cnc21  -1.8%
49. CCOc1ccc(S(=O)(=O)c2cn(Cc3ccc(OC)cc3)c3ccc(F)cc3c2=O)cc1  -1.95%
50. CCOC(=O)C1CCCN(C(=O)c2ccc3c(c2)sc2nc(-c4ccc(CC)cc4)cn23)C1 (stereo unspecified)  -1.95%
51. CC(C)CCN(C(=O)Nc1ccc(Cl)c(Cl)c1)C(C)c1cccs1 (stereo unspecified)  -1.95%
52. COc1ccc(OCCCn2c(C3CC(=O)N(c4ccc(F)cc4)C3)nc3ccccc32)cc1 (stereo unspecified)  -2%
53. COc1ccc2[nH]c3c(c2c1)CCN(C(=O)CCC1CCCC1)C3c1ccc(F)cc1 (stereo unspecified)  -2.5%
54. CCN1CCN(CCCNC(=O)c2cnn(-c3ccc(C)cc3C)c2C2CCN(C(=O)OC(C)(C)C)CC2)CC1  -2.55%
55. CC(NC(=O)c1cc(Sc2ccc(F)cc2F)nc2ccccc12)c1ccccc1 (stereo unspecified)  -2.8%
56. Cc1cc(C)c(NC(=O)CSc2nc3nccnc3c(=O)n2CCc2c[nH]c3ccccc23)c(C)c1  -2.8%
57. Cc1ccc(S(=O)(=O)N2CCc3cc(C(=O)Nc4ccc(Cl)cc4C)ccc32)cc1  -2.8%
58. Cn1c(=O)n(Cc2c(F)cccc2Cl)c(=O)c2c1nc1n2CCN1c1ccc(F)cc1  -3.15%
59. Cc1cc2c(s1)c1cnn(Cc3c(F)cccc3Cl)c(=O)c1n2C  -3.2%
60. Oc1ccc(Cl)cc1C1C=C(c2ccc3c(c2)OCO3)NC(c2c(F)cccc2Cl)N1 (stereo unspecified)  -3.2%
61. O=[S+]([O-])(c1ccc2c(c1)OCCO2)N1CCN([S+](=O)([O-])c2c(Cl)cc(Cl)cc2Br)CC1  -3.2%
62. COc1ccc2c(Sc3ccc(C)cc3)c(C(=O)NC(C)c3ccccc3)[nH]c2c1 (stereo unspecified)  -3.25%
63. O=S(=O)(c1ccc2c(c1)OCCCO2)N1CCN(S(=O)(=O)c2c(F)cccc2F)CC1  -3.35%
64. O=C(CNC(=O)c1ccc(Cl)cc1Cl)OC(C(=O)Nc1cc(C(F)(F)F)ccc1Cl)c1ccccc1 (stereo unspecified)  -4%
65. Cc1noc(C)c1-c1ccc2ncnc(NCc3ccc(F)c(F)c3)c2c1  -4.15%
66. COc1ccc(Cl)cc1NC(=O)CCn1c(=O)c2cccn2c2ccccc21  -4.3%
67. CC(C)(C)OC(=O)N1CCC(c2c(C(=O)N3CCc4ccccc4C3)cnn2-c2ccc(F)cc2)CC1  -4.3%
68. COc1ccc(-c2nc(Cn3c(=O)cc(C)c4c(C)nn(-c5ccccc5)c43)c(C)o2)c(OC)c1  -4.4%
69. Cc1cc(C)cc(NC(=O)c2cnc3sc(N4CCCC4)nn3c2=O)c1  -4.45%
70. O=C(CCCn1c(=O)c2cccn2c2cccnc21)NCc1ccc(F)cc1  -4.5%
71. COc1ccc(CCNS(=O)(=O)c2cc(-c3cc(C)no3)ccc2C)cc1OC  -4.9%
72. CCc1nn(CC(=O)NCC(C)c2ccccc2)c(=O)c2cc3occc3n12 (stereo unspecified)  -5.55%
73. Cc1cc(NS(=O)(=O)c2ccc3oc(=O)c4ncn(C)c4c3c2)ccc1Br  -5.95%
74. CCCC(=O)Nc1cc(C(=O)NCc2ccc(OC)cc2)ccc1S(=O)(=O)c1ccc(Cl)cc1  -6.15%
75. Cc1ccc(C(=O)NC2CCN(C#N)CC2)cc1  -6.15%
76. Cc1ccc(C)c(CNC(=O)c2cc3ccccn3n2)c1  -6.6%
77. Cc1nc2ccn(Cc3cccs3)c(=O)c2cc1C(=O)NCc1ccc(Cl)cc1  -6.65%
78. COc1ccccc1N1CCN(CCCNC(=O)c2cnn(-c3ccccc3Cl)c2C2CCN(C(=O)OC(C)(C)C)CC2)CC1  -8.55%

In the case of `CN1C(=O)/C(=C\c2ccc(-c3ccccc3)o2)SC1=S`, the potentiation is reported as 39.7% (active).
In the case of `COc1ccc([N+](=O)[O-])cc1-c1nc2ccccc2nc1-c1ccccc1`, the potentiation is reported as 30.4% (active).
For `Cc1cccc(C)c1-n1ncc(C(=O)NCCCN2CCCCC2)c1C1CCN(C(=O)OC(C)(C)C)CC1`, the potentiation was 31.8% (active).
